# Only a sample is shown.
# aSyn UTR act: Activators working through SNCA 5'UTR binding (MLPCN) | activity score, % (tested at 7.5 µM), hits read low | 300,000 tested, 7.1% active | alpha-synuclein 5'UTR reporter, activators screen; in the data active means activity score below about -60%
# * marks the source's active call; other numbers are inactive results.
SMILES,aSyn UTR act
O=C(NCCc1ccccc1)C(=O)Nc1nccs1,-84*
CCN(CC)CCCNc1oc(/C=C/c2ccccc2)nc1C#N,-64*
COc1cccc(CN(C)C(=O)c2ccc(COc3ccc(Cl)cc3)cc2)c1OC,-101*
CCOC(=O)c1[nH]c2ccc(OC)cc2c1C,-122*
Cn1c(SCc2ccccc2F)nc2cccnc21,-101*
Cc1ccc(C)c(NC(=O)c2cc(-c3cc(C)ccc3O)n[nH]2)c1,-211*
Cc1n[nH]c(=S)n1/N=C/c1ccc(OCc2ccc(Cl)cc2)cc1,-99*
Cc1cc2nc(-c3cccc(NC(=O)c4ccc(Br)o4)c3)oc2cc1C,-77*
Nc1ccccc1-c1nnc(-c2ccccc2N)n1N,-113*
Cn1c(/C(C#N)=C(\O)c2ccc(Cl)s2)nc2ccccc21,-80*
N#C/C(=C\c1ccc(N2CCCC2)c([N+](=O)[O-])c1)c1nc2ccccc2[nH]1,-80*
O=C(Nc1ccc(-c2ccc([N+](=O)[O-])cc2)cc1)c1ccccc1F,-69*
COc1ccc(/C=C2\CCc3ccccc3C2=O)cc1CN1CCOCC1,62
N#C/C(=C\c1ccc(N2CCOCC2)c([N+](=O)[O-])c1)c1nc2ccccc2[nH]1,-163*
CCOC(=O)c1ccc(NC(=O)c2ccccc2[N+](=O)[O-])cc1,-76*
O=C(NNC(=O)c1ccccc1F)c1cccc(-n2cccc2)c1,-74*
c1ccc2nc3c(nc2c1)OCC1CCCCN31 (stereo not drawn),-91*
Cc1ccc(-n2nnc(-c3nccs3)n2)cc1,95
COc1ccc(NC(=O)C2C3CC/C=C\CCC32)cc1 (stereo not drawn),-141*
CCCc1c(C)c2ccc(OCC(C)=O)cc2oc1=O,-143*
Cc1cccc(Nc2nc(-c3ccc(O)c(O)c3)cs2)n1,-224*
Cn1c(SCC(=O)c2ccccc2)nnc1-c1cccc(N)c1,-62*
CCOc1ccc(-c2nnc(SCC(=O)Nc3ccc4c(c3)c3ccccc3n4CC)n2N)cc1,84
O=S(=O)(c1cccc(-c2nnc(SCc3nc4ccccc4s3)o2)c1)N1CCOCC1,-187*
O=C(c1nn2c(C(F)(F)F)cc(-c3cccs3)nc2c1Br)N1CCCc2ccccc21,82
SMILES,aSyn UTR act
O=C(Cc1ccc(Cl)cc1)NCc1ccccc1Cl,-66*
CC(C)CCn1nc(C(=O)Nc2nc3c(s2)CCCC3)c2ccccc2c1=O,68
CC(C)c1ccc(OCc2ccc(C(=O)NN3CCN(C)CC3)o2)cc1,-134*
Cc1ccc(-c2nnc(NC(=O)c3ccco3)s2)cc1,-84*
Cc1ccccc1NC1=C/C(=N\S(=O)(=O)c2cccs2)c2ccccc2C1=O,114
O=C(CCl)Nc1ccc2c(c1)OCO2,-90*
Cc1nc(-c2ccc(S(=O)(=O)Oc3ccccc3Cl)s2)cs1,-68*
CCN1C(=O)c2cccc3c(NC(=O)c4ccc5c(c4)OCCO5)ccc1c23,-79*
CCOC(=O)c1ccc2nc(C)c(C)nc2c1,-88*
COc1ccc(-c2cc(C(F)(F)F)nc(S(C)(=O)=O)n2)cc1,-103*
O=C(Nc1ccccn1)c1ccc2c(c1)S(=O)(=O)c1ccccc1C2=O,-90*
N#Cc1cnc2sc3ccccc3n2c1=N,-68*
COc1ccccc1NC(=O)COc1ccccc1C(=O)c1cnn(-c2ccccc2)c1,-136*
COc1ccc(/C=C/C(=O)NC(=S)N2CCSCC2)cc1,-65*
CCN(C(=O)c1ccco1)c1nc(-c2ccc(OC)cc2)cs1,-159*
O=C(CN1CCCC1)Nc1nnc(-c2cccs2)s1,-118*
Cn1cccc1C1NC(=O)c2c(sc3c2CCC(C(C)(C)C)C3)N1 (stereo not drawn),-97*
Cc1c(C(=O)Nc2ccccc2)sc2nc(-c3ccccc3)cn12,-160*
O=C(c1cc(COc2ccc(F)cc2F)on1)N1CCSCC1,-117*
O=C(Nc1ccc2ncccc2c1)Nc1ccc2ncccc2c1,-179*
Cc1[nH]c2ccccc2c1C(=O)CSc1ccccn1,-68*
C=C(C)CNC(=S)N/N=C(\C)c1ccc(Cl)s1,-70*
CC(Cc1ccco1)NC(=O)c1ccc(C(F)(F)F)cc1 (stereo not drawn),-69*
Cc1nnc(SCC(=O)Nc2sc3c(c2C#N)CCCCC3)n1N,-74*
O=C(O)CCCc1ccc2c(c1)CCc1ccccc1-2,109
SMILES,aSyn UTR act
O=C1OC(c2ccccc2)/C(=C(/O)c2ccccc2)C1=O (stereo not drawn),-64*
Cc1cnc(C(=O)Nc2ccc3c(c2)CCC3)cn1,-136*
Cc1cc(=O)oc2cc(NC(=O)c3cccc(Br)c3)ccc12,-166*
Cc1nnsc1C(=O)NNc1ccc(C(C)C)cc1,-99*
CC(=O)NCCNC(=O)c1ccc(CSc2ccc(Cl)cc2)cc1,-132*
CC1(C)CC(NC(=O)c2cc(COc3cccc(C(F)(F)F)c3)on2)CCO1 (stereo not drawn),-93*
Nc1nc(N2CCN(C(=O)c3ccco3)CC2)nc2ccccc12,-102*
O=C(CN1CCN(Cc2ccccc2Cl)CC1)N/N=C/C=C/c1ccco1,-77*
CC1C(=O)C(C)C(c2ccc(Cl)cc2)NC1c1ccc(Cl)cc1 (stereo not drawn),68
Cc1cccc(/C(N)=N/OC(=O)CCC2CCCCC2)c1,-109*
